Results filed as inconclusive are left out. The source made the active and inactive calls.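 Rule for the calls, unless noted: active = normalized viability below 100% at a tested concentration; inactive = the rest.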
What was measured:
[1] = Wnt pathway potentiators raising nuclear beta-catenin – imaging, WNT3A-conditioned medium, mouse C2C12, NPC library, primary screen (AID 1117326; in the data active = nuclear beta-catenin stimulation mostly above about 4.2%, no sharp cut-off; inactive = mostly below about 10%); conditions: stronger effect = higher value
[2] = stimulators of insulin release from INS-1E, primary screen, cell-based, 5 mM glucose, NPC library (AID 1117329;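 active = compound raises insulin release from rat beta cells at 5 mM glucose, no numeric limit stated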); conditions: rat INS-1E insulin secretion, at 10 µM, stronger effect = higher value
[3] = growth inhibition of GSK3B-pretreated HCT116 cells – cell-based, CellTiter-Glo, 0.2 to 20 µM (AID 1117336;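 active = compounds lowering colon cancer cell viability after pretreatment blocking the GSK3B kinase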); conditions: HCT116 viability after GSK3B inhibitor, at 20 µM, stronger effect = higher value
[4] = inhibition of endothelial tube formation, primary screen, imaging, VEGF stimulated, CD31 staining, tube area, NPC library (AID 1117340;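 active = compound that reduces growth-factor-driven endothelial tube area in a mixed cell culture, no cutoff stated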); conditions: VEGF-stimulated ADSC/ECFC co-culture, at 10 µM, stronger effect = higher value
[5] = GLP1 release stimulators, primary, NCI-H716, NPC library (AID 1117341;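 active = compound raises GLP1 secretion from the human gut endocrine cells, with no numeric limit stated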); conditions: NCI-H716 cells, at 10 µM, stronger effect = higher value
[6] = HCT116 colon cancer cell growth inhibition, primary screen, CellTiter-Glo luminescence, NPC library (AID 1117342;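 active = compounds that lower survival of HCT116 colon cancer cells in the luminescence readout, no numeric limit stated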); conditions: at 20 µM (top of the series)
[7] = reduced SW480 viability measured with CellTiter-Glo, NPC library, primary (AID 1117343;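 active = compounds that lower viability of the colon cancer cells in the luminescence readout, with no numeric limit stated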); conditions: CellTiter-Glo luminescence; at 20 µM (top of the series) unless noted
[8] = NPC library primary testing for decreased DLD-1 cell viability via CellTiter-Glo (AID 1117346;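 active = compounds that lower survival of DLD-1 colon cancer cells in the luminescence readout, no cutoff given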); conditions: DLD-1 viability, CellTiter-Glo luminescence; at 20 µM (top of the series)
[9] = viability loss in pontine glioma line – cell-based, SU-DIPG-XVII, MIPE5.0, CellTiter-Glo, qHTS, dose response (AID 1347060; cut-off not given, nearly all actives have AC50 up to about 26 µM;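 for AC50: cells exposed to compound for 48 hours before viability readout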); conditions: CellTiter-Glo ATP luminescence
[10] = viability loss in pontine glioma line – cell-based, SU-DIPG-XIII, MIPE4.0, CellTiter-Glo, qHTS, dose response (AID 1347061; cut-off not given, nearly all actives have AC50 up to about 37 µM;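 note: cells exposed to compound for 48 hours before readout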); conditions: CellTiter-Glo ATP luminescence
[11] = growth inhibition of DIPG cells – cell-based, MIPE4.0 library, CellTiter-Glo luminescence, qHTS (AID 1347066; cut-off not given, nearly all actives have AC50 up to about 30 µM;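 note: cells exposed to compound for 48 hours before readout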); conditions: SU-DIPG-VI viability, CellTiter-Glo ATP luminescence
[12] = growth inhibition of DIPG cells – cell-based, MIPE5.0 library, qHTS (AID 1347068; cut-off not given, nearly all actives have IC50 up to about 30 µM;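 for IC50: cells exposed to compound for 48 hours before viability readout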); conditions: SU-DIPG-XXV viability
[13] = viability loss with induced miR-34 in A549 – imaging, A549 dox-inducible miR-34, nuclei and caspase counts, primary screen (AID 1347080;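 active = compounds whose cell count with miR-34 switched on is under 0.7 times the count with it off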); conditions: A549 miR-34 inducible, Hoechst nuclei count, 48 h
[14] = MELAS cybrid and Rieske KO viability enhancers – cell-based, MELAS cybrids, Rieske KO mouse fibroblasts, CellTiter-Glo, primary screen (AID 1508586;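 active = mean z-score across replicates of 1.96 or higher in either the MELAS or the Rieske mutant cell line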;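 note: z relative to plate mean and SD of compound and empty wells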); conditions: low glucose
[15] = drug combination growth inhibition, ovarian cancer – cell-based, oncology-focused library, rucaparib conditional, profiling panel (AID 1508598); conditions: patient-derived ovarian cancer cells, CellTiter-Glo viability, 144 h, stronger effect = lower value
[16] = stronger effect = lower value, cell number ratio, induced over uninduced
[17] = measured here: relative caspase fold change +Dox/-Dox
[18] = measured here: total cells with miR-34 induction, stronger effect = lower value
[19] = measured here: total cells without miR-34 induction
[20] = MELAS cybrid survival, CellTiter-Glo 48 h, stronger effect = higher value
[21] = Rieske KO mouse fibroblast survival, CellTiter-Glo 72 h

O=C(NOCC1CC1)c1ccc(F)c(F)c1Nc1ccc(I)cc1Cl
1.7%: nuclear beta-catenin stimulation ([1]; stimulation, at 2 µM)
2940: cell count [13, 19]
3240: cell count [13, 18]
0.574: fold change [13, 17]
0.299: z-score [14, 21]
active: tube area decrease [4] 104% | inhibition of viability [6] 87.4% | viability decrease (inhibition) [7] 133% | viability decrease (inhibition) [8] 92.4% | AC50 [9] 2.35 µM | AC50 [10] 11.8 µM | AC50 [11] 10.5 µM | IC50 [12] 13.2 µM | viability ([15]; at 0.00488 µM, OCI-P5x cells, without rucaparib) 97.9% | viability ([15]; at 0.313 µM, OCI-P5x cells, without rucaparib) 92.7% | viability ([15]; at 1.25 µM, OCI-P5x cells, with rucaparib 20 µM, 100% = cells with rucaparib alone) 87.2% | viability ([15]; at 1.25 µM, OCI-P5x cells, without rucaparib) 90.5% | viability ([15]; at 5 µM, OCI-C5x cells, with rucaparib 10 µM, 100% = cells with rucaparib alone) 87.6% | viability ([15]; at 5 µM, OCI-P5x cells, with rucaparib 20 µM, 100% = cells with rucaparib alone) 61% | viability ([15]; at 5 µM, OCI-P5x cells, without rucaparib) 63.3%
inactive: nuclear beta-catenin stimulation ([1]; at 10 µM) 1.5% | insulin secretion stimulation [2] -0.4% | viability decrease [3] 43.3% | GLP1 secretion stimulation [5] 9.6% | fold change [13, 16] 1.1 | z-score [14, 20] -0.582 | viability ([15]; at 0.000305 µM, OCI-C5x cells, with rucaparib 10 µM, 100% = cells with rucaparib alone) 116% | viability ([15]; at 0.000305 µM, OCI-C5x cells, without rucaparib) 119% | viability ([15]; at 0.000305 µM, OCI-P5x cells, with rucaparib 20 µM, 100% = cells with rucaparib alone) 142% | viability ([15]; at 0.000305 µM, OCI-P5x cells, without rucaparib) 100% | viability ([15]; at 0.00122 µM, OCI-C5x cells, with rucaparib 10 µM, 100% = cells with rucaparib alone) 112% | viability ([15]; at 0.00122 µM, OCI-C5x cells, without rucaparib) 120% | viability ([15]; at 0.00122 µM, OCI-P5x cells, with rucaparib 20 µM, 100% = cells with rucaparib alone) 135% | viability ([15]; at 0.00122 µM, OCI-P5x cells, without rucaparib) 109% | viability ([15]; at 0.00488 µM, OCI-C5x cells, with rucaparib 10 µM, 100% = cells with rucaparib alone) 123% | viability ([15]; at 0.00488 µM, OCI-C5x cells, without rucaparib) 118% | viability ([15]; at 0.00488 µM, OCI-P5x cells, with rucaparib 20 µM, 100% = cells with rucaparib alone) 126% | viability ([15]; at 0.0195 µM, OCI-C5x cells, with rucaparib 10 µM, 100% = cells with rucaparib alone) 115% | viability ([15]; at 0.0195 µM, OCI-C5x cells, without rucaparib) 127% | viability ([15]; at 0.0195 µM, OCI-P5x cells, with rucaparib 20 µM, 100% = cells with rucaparib alone) 122% | viability ([15]; at 0.0195 µM, OCI-P5x cells, without rucaparib) 107% | viability ([15]; at 0.0781 µM, OCI-C5x cells, with rucaparib 10 µM, 100% = cells with rucaparib alone) 121% | viability ([15]; at 0.0781 µM, OCI-C5x cells, without rucaparib) 111% | viability ([15]; at 0.0781 µM, OCI-P5x cells, with rucaparib 20 µM, 100% = cells with rucaparib alone) 124% | viability ([15]; at 0.0781 µM, OCI-P5x cells, without rucaparib) 110% | viability ([15]; at 0.313 µM, OCI-C5x cells, with rucaparib 10 µM, 100% = cells with rucaparib alone) 121% | viability ([15]; at 0.313 µM, OCI-C5x cells, without rucaparib) 119% | viability ([15]; at 0.313 µM, OCI-P5x cells, with rucaparib 20 µM, 100% = cells with rucaparib alone) 106% | viability ([15]; at 1.25 µM, OCI-C5x cells, with rucaparib 10 µM, 100% = cells with rucaparib alone) 104% | viability ([15]; at 1.25 µM, OCI-C5x cells, without rucaparib) 117% | viability ([15]; at 5 µM, OCI-C5x cells, without rucaparib) 116%

CCC(C)(Oc1ccc(C2(c3ccc(OC(C)(CC)C(=O)O)cc3)CCCCC2)cc1)C(=O)O (stereo not given)
10200: cell count [13, 19]
-1.3%: nuclear beta-catenin stimulation ([1]; stimulation, at 2 µM)
0.575: z-score [14, 21]
9130: cell count [13, 18]
0.926: fold change [13, 17]
inactive: nuclear beta-catenin stimulation ([1]; at 10 µM) -1.5% | insulin secretion stimulation [2] 1.2% | viability decrease [3] -30.5% | tube area decrease [4] 0.6% | GLP1 secretion stimulation [5] 4.1% | inhibition of viability [6] -3.43% | viability decrease (inhibition) [7] 15.4% | viability decrease (inhibition) [8] -14.6% | outcome [9] | outcome [10] | outcome [11] | outcome [12] | fold change [13, 16] 0.893 | z-score [14, 20] -0.322

Source: PubChem BioAssay
